# Laboratory results taken from PubChem BioAssay (Tox21).
# Inconclusive results are not listed. Values without a mark were called inactive. Calls of active or inactive are those of the source. The call rests on the fitted dose curve; in most records, active means well fitted curve in the direction sought with a large enough effect in the repeat runs; inconclusive means weak or mixed curves; inactive means no such curve, though single readings can be large; an effect the other way counts as inactive or inconclusive.
# Test: qHTS assay to identify small molecule antagonists of the retinoid acid receptor (RAR) signaling pathway - cell viability counter screen (AID 1159551); further: nearly all actives have a fitted effect of over 35% in size
# Settings: C3RL4 cells viability, ATP luminescence (CellTiter-Glo), 6 h; series mostly up to 92.4 µM; activity change, negative = cytotoxicity: at the top concentration
# Procedure, shortened: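 Cytotoxicity counter screen in C3RL4 cells: 6 h compound exposure with 1 uM retinol (final), viability from cellular ATP by luminescence.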
# On the % scale 0 is the no-effect control and ±100 the full control effect.
row,Structure (SMILES),"activity change, negative = cytotoxicity"
1,c1ccc2c(c1)[nH]c1cnccc12,4.1%
2,O=c1[nH]c2ccccc2n1CCCN1CCC(n2c(=O)[nH]c3cc(Cl)ccc32)CC1,1.4% [at 42.5 µM]
3,Cc1ccc(OP(=O)(Oc2ccccc2)Oc2ccccc2)cc1,-0.0468%
4,Cc1c(Cl)c(=O)oc2cc(OP(=O)(OCCCl)OCCCl)ccc12,-0.615% [at 42.5 µM]
5,CCCN(CC)CC1COC2(CCC(C(C)(C)C)CC2)O1 (stereo not given),0.743%
6,FC(F)(F)c1cccc(C2=CCN(CCc3ccc4ccccc4c3)CC2)c1,0.203% [at 42.5 µM]
7,CCOC(=O)C1(c2ccccc2)CCN(CCC(C#N)(c2ccccc2)c2ccccc2)CC1,-0.931% [at 42.5 µM]
8,N#CCCSCCC#N,4.62%
9,OC(c1ccc(Cl)cc1)(c1ccc(Cl)cc1)C(Cl)(Cl)Cl,-1.74%
10,NNC(=O)c1ccccc1,-1.86%
11,C[C@]12CC[C@H]3[C@@H](CCC4=CC(=O)CC[C@@]43C)[C@@H]1CC[C@@H]2O,3%
12,CCCN(CCC)CCc1c[nH]c2ccccc12,-0.545%
13,CCOC(=O)OC1=C(c2cc(C)ccc2C)C(=O)NC12CCC(OC)CC2 (stereo not given),-1.33%
14,Fc1cccc(Cl)c1CCl,0.59%
15,CCN,3.29%
16,CC(C)OS(C)(=O)=O,2.16%
17,Clc1ccc(-c2ccc(Cl)c(Cl)c2Cl)c(Cl)c1Cl,0.253%
18,O=C(Nc1ccc2[nH]ccc2c1)c1cc2cc(F)ccc2n1Cc1cccc(F)c1,0.116%
19,COc1ccc(OC)c(CC(C)N)c1 (stereo not given),-0.395%
20,O=C(O)COc1nc(Cl)c(Cl)cc1Cl,1.88%
21,FC(Cl)(Cl)Cl,-2.61%

# Test: qHTS assay to identify small molecule antagonists of the retinoic acid receptor (RAR) signaling pathway (AID 1159552; further: nearly all actives have a fitted effect of over 50% in size; further: potency means the concentration at half of the fitted maximal effect)
# Settings: C3RL4 RARE luciferase reporter, retinol-stimulated, 6 h; series mostly up to 92.4 µM; activity, negative = inhibition: at the top concentration
# Procedure, shortened: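 Test chemicals and DMSO controls were pin-transferred onto C3RL4 cells a day after seeding; retinol (1 uM final) followed at once. Luminescent reporter output was quantified after 6 hr of co-incubation and 30 min with detection reagent.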
Structure (SMILES),Potency,"activity, negative = inhibition"
CCOCn1c(-c2ccc(Cl)cc2)c(C#N)c(Br)c1C(F)(F)F,3.06 µM (active),–
N#CNC#N,–,-7.9%
CCCCCCCCCCCCCN1CC(C)OC(C)C1 (stereo not given),–,-3.58%
C[C@H]1CC[C@@H]2[C@@H](C)[C@H]3[C@H](C[C@H]4[C@@H]5CC=C6CC(O[C@@H]7O[C@H](CO)[C@H](O)[C@H](O[C@@H]8O[C@H](CO)[C@@H](O)[C@H](O)[C@H]8O)[C@H]7O[C@H]7O[C@@H](C)[C@H](O)[C@@H](O)[C@H]7O)CC[C@]6(C)[C@H]5CC[C@]34C)N2C1 (stereo not given in full),28.2 µM (active),–
Clc1ccc(CCC(Cn2ccnc2)Sc2c(Cl)cccc2Cl)cc1 (stereo not given),–,-19.5% [at 42.5 µM]
O=[N+]([O-])c1c2ccccc2cc2ccccc12,–,60%
Nc1ccccc1C(=O)Oc1ccc2ccccc2c1,–,62.3%
BrC(Br)Br,–,0.491%
CC(C)[C@H](C(=O)OC(C#N)c1cccc(Oc2ccccc2)c1)c1ccc(OC(F)F)cc1 (stereo not given in full),–,-18.9%
C[C@@H]1O[C@@H](O[C@H]2C[C@@H](O)[C@]3(CO)[C@H]4[C@H](O)C[C@]5(C)[C@@H](C6=CC(=O)OC6)CC[C@]5(O)[C@@H]4CC[C@]3(O)C2)[C@H](O)[C@H](O)[C@H]1O,inactive,–
CC(C)(C)OO,–,20%
O=C1NCN(c2ccccc2)C12CCN(CC1COc3ccccc3O1)CC2 (stereo not given),–,12.5% [at 42.5 µM]
ClC(Cl)=C(c1ccc(Cl)cc1)c1ccc(Cl)cc1,–,-11.1%
CC(=O)Nc1ccc2c(c1)Cc1ccccc1-2,–,67.9%
ClC1=C(Cl)C2(Cl)C3C(Cl)C=CC3C1(Cl)C2(Cl)Cl (stereo not given),–,-8.69%
CC(C)CCCCCOC(=O)c1ccccc1C(=O)OCCCCCC(C)C,–,14.1%
c1ccc2c(c1)[nH]c1cnccc12,–,-1.32%
O=c1[nH]c2ccccc2n1CCCN1CCC(n2c(=O)[nH]c3cc(Cl)ccc32)CC1,–,45.7% [at 42.5 µM]
Cc1ccc(OP(=O)(Oc2ccccc2)Oc2ccccc2)cc1,–,-1.85%

Structure (SMILES),Potency,"activity, negative = inhibition"
Cc1c(Cl)c(=O)oc2cc(OP(=O)(OCCCl)OCCCl)ccc12,–,-10.1% [at 42.5 µM]
CCCN(CC)CC1COC2(CCC(C(C)(C)C)CC2)O1 (stereo not given),–,-5%
FC(F)(F)c1cccc(C2=CCN(CCc3ccc4ccccc4c3)CC2)c1,–,-7.55% [at 42.5 µM]
CCOC(=O)C1(c2ccccc2)CCN(CCC(C#N)(c2ccccc2)c2ccccc2)CC1,–,-16.5% [at 42.5 µM]
N#CCCSCCC#N,–,1.7%
OC(c1ccc(Cl)cc1)(c1ccc(Cl)cc1)C(Cl)(Cl)Cl,–,33.9%
NNC(=O)c1ccccc1,–,158%
C[C@]12CC[C@H]3[C@@H](CCC4=CC(=O)CC[C@@]43C)[C@@H]1CC[C@@H]2O,48.2 µM (active),–
CCCN(CCC)CCc1c[nH]c2ccccc12,–,55%
CCOC(=O)OC1=C(c2cc(C)ccc2C)C(=O)NC12CCC(OC)CC2 (stereo not given),43.2 µM (active),–
Fc1cccc(Cl)c1CCl,–,5.76%
CCN,–,0.768%
CC(C)OS(C)(=O)=O,–,19.8%
Clc1ccc(-c2ccc(Cl)c(Cl)c2Cl)c(Cl)c1Cl,–,-1.42%
O=C(Nc1ccc2[nH]ccc2c1)c1cc2cc(F)ccc2n1Cc1cccc(F)c1,68.6 µM (active),–
COc1ccc(OC)c(CC(C)N)c1 (stereo not given),–,8.48%
O=C(O)COc1nc(Cl)c(Cl)cc1Cl,–,5.05%
FC(Cl)(Cl)Cl,–,16.5%

# Test: qHTS assay to identify small molecule agonists of the retinoic acid receptor (RAR) signaling pathway (AID 1159553); further: potency means the concentration at half of the fitted maximal effect
# Settings: C3RL4 RARE luciferase reporter, agonist, 6 h; series mostly up to 73.3 µM; activation: at the top concentration
# Procedure, shortened: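 Agonist activity was scored in C3RL4 cells bearing a retinoic acid response element luciferase construct. Cells were treated with compounds for 6 hr at 37 C, and luciferase signal was measured as luminescence.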
Structure (SMILES),activation,Potency
CCOCn1c(-c2ccc(Cl)cc2)c(C#N)c(Br)c1C(F)(F)F,0.424%,–
N#CNC#N,-0.001% [at 94.8 µM],–
CCCCCCCCCCCCCN1CC(C)OC(C)C1 (stereo not given),0.309%,–
C[C@H]1CC[C@@H]2[C@@H](C)[C@H]3[C@H](C[C@H]4[C@@H]5CC=C6CC(O[C@@H]7O[C@H](CO)[C@H](O)[C@H](O[C@@H]8O[C@H](CO)[C@@H](O)[C@H](O)[C@H]8O)[C@H]7O[C@H]7O[C@@H](C)[C@H](O)[C@@H](O)[C@H]7O)CC[C@]6(C)[C@H]5CC[C@]34C)N2C1 (stereo not given in full),0.541% [at 94.8 µM],–
Clc1ccc(CCC(Cn2ccnc2)Sc2c(Cl)cccc2Cl)cc1 (stereo not given),-0.612%,–
O=[N+]([O-])c1c2ccccc2cc2ccccc12,–,19.1 µM (active)
Nc1ccccc1C(=O)Oc1ccc2ccccc2c1,–,0.193 µM (active)
BrC(Br)Br,-0.23%,–
CC(C)[C@H](C(=O)OC(C#N)c1cccc(Oc2ccccc2)c1)c1ccc(OC(F)F)cc1 (stereo not given in full),-4.57%,–
C[C@@H]1O[C@@H](O[C@H]2C[C@@H](O)[C@]3(CO)[C@H]4[C@H](O)C[C@]5(C)[C@@H](C6=CC(=O)OC6)CC[C@]5(O)[C@@H]4CC[C@]3(O)C2)[C@H](O)[C@H](O)[C@H]1O,–,inactive
CC(C)(C)OO,1.94%,–
O=C1NCN(c2ccccc2)C12CCN(CC1COc3ccccc3O1)CC2 (stereo not given),-4.46%,–
ClC(Cl)=C(c1ccc(Cl)cc1)c1ccc(Cl)cc1,–,inactive
CC(=O)Nc1ccc2c(c1)Cc1ccccc1-2,–,6.21 µM (active)
ClC1=C(Cl)C2(Cl)C3C(Cl)C=CC3C1(Cl)C2(Cl)Cl (stereo not given),-0.397% [at 94.8 µM],–
CC(C)CCCCCOC(=O)c1ccccc1C(=O)OCCCCCC(C)C,-2.77%,–
c1ccc2c(c1)[nH]c1cnccc12,-5.01%,–
O=c1[nH]c2ccccc2n1CCCN1CCC(n2c(=O)[nH]c3cc(Cl)ccc32)CC1,-1.18%,–
Cc1ccc(OP(=O)(Oc2ccccc2)Oc2ccccc2)cc1,-0.493% [at 94.8 µM],–

Structure (SMILES),activation,Potency
Cc1c(Cl)c(=O)oc2cc(OP(=O)(OCCCl)OCCCl)ccc12,-0.334%,–
CCCN(CC)CC1COC2(CCC(C(C)(C)C)CC2)O1 (stereo not given),-2.59%,–
FC(F)(F)c1cccc(C2=CCN(CCc3ccc4ccccc4c3)CC2)c1,1.67%,–
CCOC(=O)C1(c2ccccc2)CCN(CCC(C#N)(c2ccccc2)c2ccccc2)CC1,-7.66%,–
N#CCCSCCC#N,-0.892%,–
OC(c1ccc(Cl)cc1)(c1ccc(Cl)cc1)C(Cl)(Cl)Cl,5.56%,–
NNC(=O)c1ccccc1,–,1.77 µM (active)
C[C@]12CC[C@H]3[C@@H](CCC4=CC(=O)CC[C@@]43C)[C@@H]1CC[C@@H]2O,-10.7%,–
CCCN(CCC)CCc1c[nH]c2ccccc12,-33.7%,–
CCOC(=O)OC1=C(c2cc(C)ccc2C)C(=O)NC12CCC(OC)CC2 (stereo not given),-2.86%,–
Fc1cccc(Cl)c1CCl,0.75%,–
CCN,0.137% [at 94.8 µM],–
CC(C)OS(C)(=O)=O,-0.904% [at 94.8 µM],–
Clc1ccc(-c2ccc(Cl)c(Cl)c2Cl)c(Cl)c1Cl,0.55%,–
O=C(Nc1ccc2[nH]ccc2c1)c1cc2cc(F)ccc2n1Cc1cccc(F)c1,-15.7%,–
COc1ccc(OC)c(CC(C)N)c1 (stereo not given),-2.9% [at 94.8 µM],–
O=C(O)COc1nc(Cl)c(Cl)cc1Cl,-0.649% [at 94.8 µM],–
FC(Cl)(Cl)Cl,-0.0564%,–
